An excerpt weighted towards active compounds, which were near 8.1% of everything screened.
SW480 rerep: A quantitative high throughput screen for small molecules that induce DNA re-replication in SW480 colon adenocarcinoma cells; SW480 DNA re-replication, Hoechst DNA content imaging, 48 h; Potency, µM (doses to about 46.1 µM), inactives show top-dose re-replication activation, most hits filed as activators; 340,000 compounds, 1.8% hits; AID 624297, 2012; further: % of control where 0% means no effect; nearly all actives have a fitted effect of over 55% in size
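Per well, 250 cells were exposed to pinned compound for 48 hr. Nuclear DNA was visualised with Hoechst (40 min, 37 C) and total object intensity recorded by fluorescence scanning.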
ELG1 repair inh: qHTS screen for small molecules that inhibit ELG1-dependent DNA repair in human embryonic kidney (HEK293T) cells expressing luciferase-tagged ELG1. HEK293T ELG1-luciferase reporter, luminescence, 16 h; DNA damage induced by 5-fluorouridine. Potency, µM (titrated, usually from 46.1 µM), without a hit: at the top dose activity change, negative = inhibition, actives largely listed as inhibitors. 330,000 compounds, 2.3% hits. AID 504467, 2011; further: on the % scale 0 is the no-effect control and ±100 the full control effect; nearly all actives have a fitted effect of over 55% in size
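Cells (2,000 per well) received 5-fluorouridine plus test compound or DMSO and were incubated 16 hr at 37 °C, 5% CO2. Luciferase activity was read by luminescence 30 min after ONE-Glo addition; signal suppression marked inhibition of damage-induced ELG1 function.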
KB-V1 cytotox: qHTS assay for MDR1-selective chemotherapeutics: Primary screen using the drug-selected MDR subline cells KB-V1. KB-V1 MDR cells viability, CellTiter-Glo, 72 h. Potency, µM (series often up to 46.1 µM), hits mostly cytotoxic. 400,000 compounds, 3.4% hits. AID 1347076, 2019; further: on the % scale 0 is the no-effect control and ±100 the full control effect; nearly all actives have a fitted effect of over 60% in size
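qHTS viability screen in drug-selected KB-V1 MDR cells: 72 h compound treatment at 37 degrees C, ATP luminescence end point.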
MCF10A rereplic: A quantitative high throughput screen for small molecules that induce DNA re-replication in MCF 10a normal breast cells. MCF 10A DNA re-replication, Hoechst nuclear intensity, 48 h. Potency, µM (series often up to 46.1 µM), for the others: at the top dose activity, positive = re-replication, actives largely listed as activators. 350,000 compounds, 2.9% hits. AID 624296, 2012; further: % of control where 0% means no effect; nearly all actives have a fitted effect of over 50% in size
KB-3-1 cytotox: qHTS assay for MDR1-selective chemotherapeutics: Primary screen using the parental adenocarcinoma cell KB-3-1; KB-3-1 viability, CellTiter-Glo ATP luminescence, 72 h; Potency, µM (doses to about 46.1 µM), most hits filed as cytotoxic; 400,000 compounds, 1.4% hits; AID 1347075, 2019; further: on the % scale 0 is the no-effect control and ±100 the full control effect; nearly all actives have a fitted effect of over 60% in size
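Parental KB-3-1 viability, qHTS format: 72 h compound exposure, 37 °C; CellTiter-Glo; media-only wells and DMSO plates as controls; concentration-effect fits on corrected data.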
* = called active by the depositor; i = inactive; u = inconclusive; x = not tested or not shown; ! = not confirmed by another sample. The call rests on the fitted dose curve; in most records, active means well fitted curve in the direction sought with a large enough effect; inconclusive means small, poorly fitted or top-dose-only effect, or another doubt; inactive means no such curve, though single readings can be large; an effect the other way counts as inactive or inconclusive. Potency means the concentration at half of the fitted maximal effect.

SMILES | SW480 rerep | ELG1 repair inh | KB-V1 cytotox | MCF10A rereplic | KB-3-1 cytotox
C[N+]1(C)CCCCC1COC(=O)C(O)(c1ccccc1)c1ccccc1 (configuration not stated) | -12% | x | x | 0% | x
CCc1ccc(OCC(=O)N2CCN(CCc3ccccn3)CC2)cc1 | x | x | i | x | i
O=C(/C=C/c1ccccc1)C1C(=O)c2ccccc2C1=O | -6% | u | 3.7µM* | u | u
Oc1cc[c]([Hg][Cl])cc1 | u | x | x | 1.1µM* | x
Nc1ccc2nonc2c1[N+](=O)[O-] | -31% | 6% | i | -10% | i
Cc1cc(C)c(N=Cc2c(O)[nH]c(=O)[nH]c2=O)c(C)c1 | -1% | -3% | 5.2µM* | -1% | 6.5µM*
CC(C)Oc1cc(-n2c(=S)[nH]c3ccccc3c2=O)c(Cl)cc1Cl | 9% | 14% | 23µM* | 84% | u
COc1cc2c(c(OC)c1OC)-c1ccc(O)c(=O)cc1[C@@H](NC(C)=O)CC2 | 18µM* | u | u | 16µM* | u
COC(=O)c1ccc(NC(=O)c2cccn(Cc3ccccc3C)c2=O)cc1 | x | x | u | x | i
O=C(CNC(=O)c1ccc(Br)cc1)Nc1ccc(Br)cc1C(=O)c1ccccc1 | -3% | -15% | i | 1% | i
Cc1c(C)c2c(OCC(=O)N[C@@H](C)C(=O)O)cc3c(c2oc1=O)CCC(C)(C)O3 | -2% | -1% | i | -21% | i
CCOC(=O)[C@]12Cc3cc(C)ccc3[C@H]1N(Cc1ccccc1)C(=O)c1cc(OC)ccc12 | x | x | 9.2µM* | x | 18µM*
Oc1ccc(Br)cc1CN1CCN(c2ccccc2)CC1 | 16% | -17% | 16µM* | 17% | i
Nc1nc(F)nc2c1ncn2[C@@H]1O[C@H](CO)[C@@H](O)[C@H]1O | u | x | 1.5µM* | 4.1µM*! | 1.2µM*
CN1C(=O)/C(=C/C=C/c2ccco2)C(=O)NC1=S | u | -8% | i | 9% | i
CCCCCn1c(=O)c(C(=O)Nc2ccccc2)c(O)c2ccccc21 | 1% | 18% | i | 12% | i
O=C1CN(O)C(c2ccccc2Cl)=c2cc(Br)ccc2=N1 | -1% | -2% | i | 23µM* | i
Cc1ccc(NS(=O)(=O)c2c(F)cc(F)c(Cl)c2F)cc1S(=O)(=O)N1CCOCC1 | u | -8% | i | 2% | i
O=C(Oc1c(Br)cc(Br)c2cccnc12)N1CCCCC1 | -2% | -14% | i | u | i
N=Cc1c(O)n(-c2ccc(C34CC5CC(CC(C5)C3)C4)cc2)c(=O)[nH]c1=O | 3.3µM* | u | i | 5% | i
CCOC(=O)NC(O)C(Cl)(Cl)Cl (configuration not stated) | 3% | x | x | -2% | x
CN(C)C(=O)Oc1ccc(OCc2nc3ccccc3[nH]2)cc1 | 0% | u | 12µM* | 8% | u
Cc1ccc(C2(O)CC(C)N(C)CC2C)cc1 (configuration not stated) | -6% | 21% | i | 1% | i
CN1C(=O)C(=Cc2ccc(OCCN(C)c3ccccn3)cc2)C(=O)N(C)C1=O | -23% | 1% | u | 0.41µM* | i
COCCCn1c(=O)/c(=C\c2ccccc2OC(F)F)s/c1=C(/C#N)C(=O)NCCOC | u | 0% | i | 15µM* | i
O=[N+]([O-])c1ccc(O)c([N+](=O)[O-])c1 | -87% | x | u | 1% | i
Cn1cc([N+](=O)[O-])c(C(=O)Nc2ccc3c(C(F)(F)F)cc(=O)oc3c2)n1 | 12µM* | -15% | i | u | u
O=C(O)COc1ccc(Br)cc1C(c1c(C(=O)O)[nH]c2ccccc12)c1c(C(=O)O)[nH]c2ccccc12 | -32% | -1% | i | u | i
